# Laboratory results as given in PubChem BioAssay.
# Where “and” joins values, the source holds several entries; their conditions need not be identical. Identical values can stand only once. Results filed as inconclusive are left out. Calls of active or inactive are those of the source. Unless noted, how the calls were made is not given here.
# Key:
# [1] = viability loss in pontine glioma line – cell-based, SU-DIPG-XIII, MIPE4.0, CellTiter-Glo, qHTS, dose response (AID 1347061; cut-off not given, nearly all actives have AC50 up to about 37 µM;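 further: cells exposed to compound for 48 hours before readout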); details: CellTiter-Glo ATP luminescence
# [2] = compounds altering Cy5-DNA-NS3h complex signal – biochemical, LOPAC1280, artefact control for HCV NS3 helicase inhibitor project (AID 687037); details: Cy5-DNA-NS3h complex fluorescence interference counterscreen
# [3] = viability loss in pontine glioma line – cell-based, SU-DIPG-XVII, MIPE5.0, CellTiter-Glo, qHTS, dose response (AID 1347060; cut-off not given, nearly all actives have AC50 up to about 26 µM); details: CellTiter-Glo ATP luminescence
# [4] = viability loss in pontine glioma line – cell-based, JHH-DIPG-1, MIPE4.0, CellTiter-Glo, qHTS, dose response (AID 1347062; cut-off not given, nearly all actives have AC50 up to about 27 µM); details: JHH-DIPG-1 viability, CellTiter-Glo ATP luminescence
# [5] = viability loss in pontine glioma line – cell-based, SU-DIPG-IV, MIPE4.0, CellTiter-Glo, qHTS, dose response (AID 1347063; cut-off not given, nearly all actives have AC50 up to about 30 µM;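 further: compound exposure lasted 48 hours before the viability readout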); details: CellTiter-Glo ATP luminescence
# [6] = viability loss in pontine glioma line – cell-based, SU-DIPG-XIII, MIPE5.0, CellTiter-Glo, qHTS, dose response (AID 1347064; cut-off not given, nearly all actives have AC50 up to about 23 µM); details: CellTiter-Glo ATP luminescence
# [7] = growth inhibition of DIPG cells – cell-based, MIPE4.0 library, CellTiter-Glo luminescence, qHTS (AID 1347066; cut-off not given, nearly all actives have AC50 up to about 30 µM;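 further: cells exposed to compound for 48 hours before readout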); details: SU-DIPG-VI viability, CellTiter-Glo ATP luminescence
# [8] = JHH-DIPG-1 glioma cell viability, MIPE5.0 library, CellTiter-Glo luminescence, qHTS (AID 1347067; cut-off not given, nearly all actives have AC50 up to about 26 µM;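 further: cells exposed to compound for 48 hours before readout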); details: JHH-DIPG-1 glioma viability, CellTiter-Glo ATP luminescence
# [9] = growth inhibition of DIPG cells – cell-based, MIPE5.0 library, qHTS (AID 1347068; cut-off not given, nearly all actives have IC50 up to about 30 µM); details: SU-DIPG-XXV viability
# [10] = viability loss in pontine glioma line – cell-based, SU-DIPG-XXV, MIPE5.0, CellTiter-Glo, qHTS, dose response (AID 1347065; cut-off not given, nearly all actives have AC50 up to about 26 µM;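 further: cells exposed to compound for 48 hours before ATP readout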); details: CellTiter-Glo ATP luminescence
# [11] = biological target: ATP-dependent translocase ABCB1 (Homo sapiens) (UniProt P08183); experiment: P-glycoprotein substrate transport blockade – cell-based (AID 377; in the data active means fluorescence slope change above about 50%); details: MDR1-expressing cells, fluorescent substrate accumulation slope; stronger effect = higher value; concentration not given here
# [12] = compounds altering viability of human ES cells (AID 493140); details: human embryonic stem cell survival screen; stronger effect = higher value;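 further: cells exposed to compounds for four days before counting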
# [13] = growth inhibition, single agent or in combination, cell-based, chromothripsis tumors, cisplatin or BGB combos (AID 1671449; in the data active means inhibition above about 80%;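 further: cells exposed for 96 hours; 0% = vehicle DMSO and 100% = killing by high DMSO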); details: LFS_MB_P medulloblastoma cells
# [14] = growth inhibition, single agent and combos, cell-based, chromothripsis tumors, cisplatin or BGB combos (AID 1671450; in the data active means inhibition above about 80%;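 further: cells exposed to compound for four days; 0% = vehicle DMSO and 100% = cell killing by high DMSO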); details: HDN33 neuroblastoma cells, stronger effect = higher value
# [15] = growth inhibition, single agents and combos, ICB984, cell-based, cisplatin or BGB combos, synergistic combos for chromothripsis tumors (AID 1671451); details: ICB984 medulloblastoma cells, drug combinations, stronger effect = higher value;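 further: cells exposed for 96 hours before readout; 0% = vehicle DMSO and 100% = killing by high DMSO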
# [16] = growth inhibition, single agents and combos, HTB85, cell-based, BGB or cisplatin IC20 combos, synergistic combos for chromothripsis tumors (AID 1671453; in the data active means inhibition above about 80%;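 further: cells exposed for 96 hours before readout; 0% = vehicle DMSO and 100% = high DMSO killing control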); details: HTB85 osteosarcoma cells, drug combinations, stronger effect = higher value
# [17] = growth inhibition, MDA-MB-436, cell-based, BGB or cisplatin combos, synergistic combos for chromothripsis tumors (AID 1671458); details: MDA-MB-436 breast carcinoma growth inhibition, drug combinations, stronger effect = higher value;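 further: cells exposed for 96 hours; 0% = vehicle DMSO and 100% = killing by high DMSO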
# [18] = BT084 cell growth, single and combined drugs, ICGC_MB145, cisplatin and BGB IC40 combos (AID 1671461; in the data active means inhibition above about 80%;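 further: cells exposed to drugs for 96 hours; 0% = vehicle DMSO and 100% = high DMSO full killing control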); details: BT084 medulloblastoma cells, drug combinations, stronger effect = higher value
# [19] = RCMB18 cell growth, single agent and combined, cisplatin and BGB IC40 combos (AID 1671462; in the data active means inhibition above about 80%;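 further: cells exposed to compound for four days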); details: RCMB18 medulloblastoma cells, stronger effect = higher value
# Sequence of ATP-dependent translocase ABCB1 (Homo sapiens) (P08183 whole entry, looked up): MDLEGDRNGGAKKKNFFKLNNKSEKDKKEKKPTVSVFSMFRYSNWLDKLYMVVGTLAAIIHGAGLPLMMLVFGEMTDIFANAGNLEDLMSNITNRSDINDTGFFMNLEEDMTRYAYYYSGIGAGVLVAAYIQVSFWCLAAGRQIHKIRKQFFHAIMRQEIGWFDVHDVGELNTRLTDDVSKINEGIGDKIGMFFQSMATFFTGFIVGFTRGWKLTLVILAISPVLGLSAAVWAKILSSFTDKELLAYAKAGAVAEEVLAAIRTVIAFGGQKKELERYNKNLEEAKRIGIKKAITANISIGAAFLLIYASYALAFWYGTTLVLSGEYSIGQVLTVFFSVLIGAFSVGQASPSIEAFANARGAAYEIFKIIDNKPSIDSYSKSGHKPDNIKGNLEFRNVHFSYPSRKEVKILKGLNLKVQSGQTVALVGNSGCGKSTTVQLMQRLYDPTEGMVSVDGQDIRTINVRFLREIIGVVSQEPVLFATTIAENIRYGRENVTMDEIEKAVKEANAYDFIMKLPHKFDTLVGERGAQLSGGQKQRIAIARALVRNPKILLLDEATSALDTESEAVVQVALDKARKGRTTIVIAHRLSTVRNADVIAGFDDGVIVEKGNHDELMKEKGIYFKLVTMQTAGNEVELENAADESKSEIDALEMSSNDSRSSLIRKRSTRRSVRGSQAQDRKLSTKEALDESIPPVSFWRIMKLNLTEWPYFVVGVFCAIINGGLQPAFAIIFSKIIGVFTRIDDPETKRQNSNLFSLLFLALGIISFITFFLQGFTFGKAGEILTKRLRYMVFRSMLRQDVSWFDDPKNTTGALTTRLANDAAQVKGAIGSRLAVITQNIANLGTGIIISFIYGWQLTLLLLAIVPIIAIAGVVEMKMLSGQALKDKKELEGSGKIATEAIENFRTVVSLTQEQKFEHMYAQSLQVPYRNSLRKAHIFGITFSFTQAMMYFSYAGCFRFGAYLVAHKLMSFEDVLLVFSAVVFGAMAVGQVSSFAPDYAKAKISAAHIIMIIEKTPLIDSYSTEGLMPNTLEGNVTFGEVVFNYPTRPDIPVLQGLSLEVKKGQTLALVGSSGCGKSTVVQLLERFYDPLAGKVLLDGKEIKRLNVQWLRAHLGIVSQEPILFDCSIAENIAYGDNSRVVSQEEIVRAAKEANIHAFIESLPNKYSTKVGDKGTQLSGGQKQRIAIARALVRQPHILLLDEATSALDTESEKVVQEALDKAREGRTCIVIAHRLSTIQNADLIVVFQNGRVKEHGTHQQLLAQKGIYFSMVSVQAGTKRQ
structure (smiles),measurement,setting,value
COc1ccc(C(C)=O)c(O)c1,AC50,[1],13.2 nM (active)
O=c1c(O)c(-c2ccc(O)cc2O)oc2cc(O)cc(O)c12,fluorescence ratio (interference),[2],1 (inactive)
same,outcome,[3],inactive
same,outcome,[1],inactive
same,outcome,[4],inactive
same,outcome,[5],inactive
same,outcome,[6],inactive
same,outcome,[7],inactive
same,outcome,[8],inactive
same,outcome,[9],inactive
O=C(CCc1ccc(O)cc1)c1c(O)cc(O)cc1O[C@@H]1O[C@H](CO)[C@@H](O)[C@H](O)[C@H]1O,outcome,[1],inactive
same,outcome,[4],inactive
same,outcome,[5],inactive
same,outcome,[6],inactive
same,outcome,[10],inactive
same,outcome,[7],inactive
same,outcome,[9],inactive
CN(C)CCOC(c1ccccc1)c1ccccc1 (tested in a mixture with another compound),fluorescence slope change,[11],130% (active)
same,survival,[12],24.5 (inactive)
Oc1cc(O)c2c(c1)O[C@H](c1ccc(O)c(O)c1)[C@@H](O)C2,fluorescence slope change,[11],16.4% (inactive)
same,survival,[12],6.17 (inactive) and 8.75 (inactive)
same,fluorescence ratio (interference),[2],1 (inactive)
CC(C(=O)O)c1ccc(N2Cc3ccccc3C2=O)cc1 (configuration not stated),fluorescence slope change,[11],85.5% (active)
same,survival,[12],4.83 (inactive)
CC1(C)S[C@@H]2[C@H](NC(=O)Cc3ccccc3)C(=O)N2[C@H]1C(=O)O,survival,[12],5.08 (inactive)
COc1cc(S(C)=O)ccc1-c1nc2ncccc2[nH]1 (configuration not stated),fluorescence slope change,[11],5% (inactive)
same,survival,[12],5.5 (inactive)
NC1(C(=O)O)CC1,fluorescence ratio (interference),[2],1 (inactive)
COC(=O)[C@H]1[C@H]2C[C@H]3c4[nH]c5ccccc5c4CCN3C[C@H]2CC[C@@H]1O,survival,[12],5.58 (inactive)
same,fluorescence ratio (interference),[2],1 (inactive)
CN[C@H](CC(=O)O)C(=O)O,fluorescence ratio (interference),[2],1 (inactive)
NCCSSCCN,fluorescence ratio (interference),[2],1 (inactive)
CN1CCc2cccc3c2C1Cc1ccc(O)c(O)c1-3 (configuration not stated),fluorescence ratio (interference),[2],1 (inactive)
N[C@@H](Cc1cc(I)c(Oc2ccc(O)c(I)c2)c(I)c1)C(=O)O,fluorescence slope change,[11],18.7% (inactive)
same,survival,[12],4.58 (inactive)
COc1cc2c(cc1OC)-c1cc3ccc(OC)c(OC)c3c[n+]1CC2,fluorescence slope change,[11],29.3% (inactive)
same,survival,[12],1.83 (inactive)
NCCCCN,fluorescence ratio (interference),[2],0.9 (inactive)
NC(=O)CC[C@H](N)C(=O)O,fluorescence ratio (interference),[2],1 (inactive)
CC(=O)Oc1ccccc1C(=O)Oc1ccccc1C(=O)O,survival,[12],16.8 (inactive)
C=C1c2c(Cl)ccc(O)c2C(O)=C2C(=O)[C@]3(O)C(O)=C(C(N)=O)C(=O)[C@@H](N(C)C)[C@@H]3[C@@H](O)[C@H]12,survival,[12],6.83 (inactive)
CC(CN(C)C)CN1c2ccccc2Sc2ccccc21 (configuration not stated),fluorescence slope change,[11],102% (active)
same,survival,[12],1.08 (inactive)
NCCCS(=O)(=O)O,fluorescence ratio (interference),[2],1 (inactive)
NC(N)=NC(=O)c1nc(Cl)c(N2CCCCCC2)nc1N,fluorescence ratio (interference),[2],0.9 (inactive)
CN1CCc2c(c3ccccc3n2Cc2ccccc2)C1,fluorescence slope change,[11],70.9% (active)
same,survival,[12],3.25 (inactive)
O=C(O)c1cc2cc(F)ccc2[nH]1,fluorescence ratio (interference),[2],1 (inactive)
O=C1OC(=O)C2C3CCC(O3)C12 (configuration not stated),fluorescence ratio (interference),[2],1 (inactive)
COc1c2ccoc2cc2oc(=O)ccc12,inhibition,"[13]; at 0.5 µM, stronger effect = higher value",-22.9% (inactive)
same,inhibition,"[13]; measured here: combination with BGB IC20, at 0.005 µM",-15%
same,inhibition,"[13]; measured here: combination with BGB IC40, at 0.005 µM",-30%
same,inhibition,"[13]; measured here: combination with BGB IC40, at 0.05 µM",3.17%
same,inhibition,"[13]; measured here: combination with cisplatin, at 0.5 µM, stronger effect = higher value",-36.3%
same,inhibition,"[13]; measured here: combination with cisplatin, at 5 µM, stronger effect = higher value",-26.9%
same,inhibition,"[14]; BGB combo, at 5 µM",-4.43%
same,inhibition,[14]; at 0.5 µM,-1.51% (inactive)
same,inhibition,"[14]; cisplatin combo, at 5 µM",-17.2%
same,inhibition,"[14]; measured here: with BGB IC20 combination, at 0.5 µM",5%
same,inhibition,"[14]; measured here: with cisplatin IC20 combination, at 0.5 µM",1.07%
same,inhibition,"[14]; single agent, at 5 µM",-13.4%
same,inhibition,"[15]; BGB IC20 combo, at 0.005 µM",-7.99%
same,inhibition,"[15]; BGB IC40 combo, at 0.005 µM",-11.7%
same,inhibition,"[15]; BGB IC40 combo, at 0.05 µM",-24.6%
same,inhibition,[15]; at 0.5 µM,-24.1% (inactive)
same,inhibition,"[15]; cisplatin combo, at 0.05 µM",-24.6%
same,inhibition,"[15]; cisplatin combo, at 0.5 µM",-26.9%
same,inhibition,"[15]; cisplatin combo, at 5 µM",-4.96%
same,inhibition,"[15]; measured here: 5 uM single agent, at 5 µM",-16.8%
same,inhibition,[16]; at 0.5 µM,-23.4% (inactive)
same,inhibition,"[16]; measured here: with BGB IC20, at 0.5 µM",-60.7%
same,inhibition,"[16]; measured here: with BGB IC20, at 5 µM",-19.3%
same,inhibition,"[16]; measured here: with cisplatin IC20, at 0.5 µM",-7.94%
same,inhibition,"[16]; measured here: with cisplatin IC20, at 5 µM",10.7%
same,inhibition,"[16]; single agent, at 5 µM",-6.82%
same,inhibition,[17]; at 0.5 µM,-22.2% (inactive)
same,inhibition,"[17]; measured here: BGB combination, at 0.5 µM",-22.9%
same,inhibition,"[17]; measured here: BGB combination, at 5 µM",-18.9%
same,inhibition,"[17]; measured here: cisplatin combination, at 0.5 µM",-40%
same,inhibition,"[17]; measured here: cisplatin combination, at 5 µM",-24.1%
same,inhibition,[18]; at 0.5 µM,-16.4% (inactive)
same,inhibition,"[18]; cisplatin combination, at 0.5 µM",-9.55%
same,inhibition,"[18]; cisplatin combination, at 5 µM",-48%
same,inhibition,"[18]; measured here: BGB IC40 combination 0.05 uM, at 0.05 µM",-9.91%
same,inhibition,"[18]; single agent, at 5 µM",-11.1%
same,inhibition,[19]; at 0.5 µM,-11% (inactive)
same,inhibition,"[19]; cisplatin combo, at 5 µM",17.9%
same,inhibition,"[19]; measured here: BGB IC40 combination, at 0.05 µM",-6.4%
same,inhibition,"[19]; measured here: combination with cisplatin, at 0.5 µM",-1.6%
same,inhibition,"[19]; single agent, at 5 µM",-15.2%
NC(N)=NCCCCN=C(N)N,fluorescence slope change,[11],59.6% (active)
same,survival,[12],5.58 (inactive)
same,fluorescence ratio (interference),[2],1 (inactive)
NCCCCC(=O)O,fluorescence ratio (interference),[2],0.9 (inactive)
Cn1c(=O)[nH]c2ncn(C)c2c1=O,fluorescence ratio (interference),[2],1 (inactive)
Cc1cc(C(C)(C)CC(C)(C)C)ccc1OCCOCC[N+](C)(C)Cc1ccccc1,fluorescence slope change,[11],152% (active)
same,survival,[12],0.167 (inactive)
